Reference: PMC7826789 (International Journal of Molecular Sciences, 2021)

Key:
Details in all cases: Compound Concentration (nM):1000
KIT-autoinhibited = system: KIT-autoinhibited
KIT = system: KIT
LATS1 = system: LATS1
LATS2 = system: LATS2
LCK = system: LCK
LIMK1 = system: LIMK1
LIMK2 = system: LIMK2
LKB1 = system: T1, LKB1
T1 construct: gene STK11

LOK = system: T2, LOK
T2 construct: gene STK10

LRRK2(G2019S) = system: LRRK2(G2019S)
LRRK2 = system: LRRK2
LTK = system: LTK
LYN = system: LYN
LZK = system: T3, LZK
T3 construct: gene MAP3K13

MAK = system: MAK
MAP3K15 = system: MAP3K15
MAP3K1 = system: MAP3K1
MAP3K2 = system: MAP3K2
MAP3K3 = system: MAP3K3
MAP3K4 = system: MAP3K4
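Note: KINOMEscan scanMAX binding as percent activity remaining versus control; lower means stronger binding.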

| SMILES | Percent Control (KIT-autoinhibited) [%] | Percent Control (KIT) [%] | Percent Control (LATS1) [%] | Percent Control (LATS2) [%] | Percent Control (LCK) [%] | Percent Control (LIMK1) [%] | Percent Control (LIMK2) [%] | Percent Control (LKB1) [%] | Percent Control (LOK) [%] | Percent Control (LRRK2(G2019S)) [%] | Percent Control (LRRK2) [%] | Percent Control (LTK) [%] | Percent Control (LYN) [%] | Percent Control (LZK) [%] | Percent Control (MAK) [%] | Percent Control (MAP3K15) [%] | Percent Control (MAP3K1) [%] | Percent Control (MAP3K2) [%] | Percent Control (MAP3K3) [%] | Percent Control (MAP3K4) [%] |
| --- | --- | --- | --- | --- | --- | --- | --- | --- | --- | --- | --- | --- | --- | --- | --- | --- | --- | --- | --- | --- |
| CC1=C(C(=O)Nc2ccc3[nH]ncc3c2)C(c2ccc3ccccc3c2)CC(=O)N1 (stereo not shown) [GSK270822A] | 100 | 80 | 66 | 7 | 33 | 100 | 88 | 100 | 100 | 77 | 100 | 100 | 66 | 72 | 100 | 73 | 68 | 60 | 84 | 100 |
| Cl.O=C(Nc1ccc(Oc2ccc3[nH]c(NC(=O)c4ccccc4)nc3c2)cc1)Nc1cc(C(F)(F)F)ccc1F [GW709042A] | 86 | 1.4 | 98 | 85 | 50 | 95 | 93 | 100 | 1 | 68 | 39 | 9.5 | 72 | 100 | 100 | 100 | 57 | 100 | 84 | 100 |
| CN(C)c1cc2c(Nc3ccc4c(cnn4Cc4ccccc4)c3)ncnc2cn1 [GW282974X] | 100 | 100 | 100 | 65 | 77 | 100 |  | 100 | 20 | 93 | 97 |  | 89 | 100 | 98 | 100 |  | 90 | 73 | 88 |
| Nc1ncnc2occ(-c3ccc(NC(=O)Nc4cc(C(F)(F)F)ccc4F)cc3)c12 [GW770249X] | 31 | 0 | 100 | 91 | 25 | 100 | 94 | 83 | 0.4 | 81 | 77 | 4.5 | 29 | 100 | 100 | 100 | 51 | 91 | 91 | 94 |
| CCS(=O)(=O)c1ccc(OC)c(Nc2ncc(-c3cccc(OC)c3)o2)c1 [GW580509X] | 20 | 9.1 | 100 | 100 | 46 | 100 | 100 | 100 | 100 | 100 | 100 | 100 | 53 | 100 | 100 | 100 | 68 | 100 | 100 | 100 |
